Data reported in PubChem BioAssay AID1159580 (chemical genetic matrix, 2015).
Several values for one entry are separate records, joined by “and”; a condition that tells them apart may be missing. Equal entries are not always repeated. Among all 5,500 compounds or so, about 2,000 (36%) were called active. Inconclusive results (about 18%) are left out. No stated cut-off is given here; in the data, active means normalized growth mostly below about 0.91 (no sharp cut-off); inconclusive means no clear call, values can overlap the other calls; inactive means mostly above about 0.92. Some of the results follow.

Test: chemical genetic growth profiling, strain panel (AID 1159580);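 further: tested at 20 µM; growth read once vehicle control cultures reached saturation at 30 °C; 1 = growth at the plate median or of vehicle wells; lower values mean less growth of the strain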
Settings: S. cerevisiae deletion strains, growth OD

Measured: normalized growth

CCCCCCCCCCCC[C@H](C(=O)O)[C@@H](C)C(=O)O
inactive: locus YAL013W, strain DEP1, hits give low values 0.992 | locus YAL021C, strain ccr4, hits give low values 1.02 | locus YAL026C, strain drs2, hits give low values 0.952 | locus YAL030W, strain snc1, hits give low values 0.984 | locus YBL061C, strain skt5, hits give low values 0.982 | locus YBR009C, strain hhf1, hits give low values 0.994 | locus YBR021W, strain FUR4, hits give low values 0.995 | locus YBR023C, strain chs3, hits give low values 0.982 | locus YBR171W, strain sec66, hits give low values 0.936 | locus YBR229C, strain ROT2, hits give low values 0.993 | locus YBR231C, strain swc5, hits give low values 0.986 | locus YBR279W, strain paf1, hits give low values 0.976 | locus YCL011C, strain gbp2, hits give low values 0.995 | locus YCL016C, strain dcc1, hits give low values 0.996 | locus YCL029C, strain bik1, hits give low values 1.02 | locus YCL061C, strain MRC1, hits give low values 0.963 | locus YCL069W, strain vba3, hits give low values 0.975 | locus YCR088W, strain abp1, hits give low values 0.976 | locus YDL005C, strain med2, hits give low values 0.995 | locus YDL035C, strain GPR1, hits give low values 0.995 | locus YDL040C, strain nat1, hits give low values 0.977 | locus YDL074C, strain BRE1, hits give low values 0.986 | locus YDL101C, strain DUN1, hits give low values 1.02 | locus YDL134C, strain PPH21, hits give low values 0.993 | locus YDL185W, strain tfp1, hits give low values 1.03 | locus YDL192W, strain arf1, hits give low values 1.01 | locus YDR001C, strain nth1, hits give low values 0.966 | locus YDR069C, strain doa4, hits give low values 0.999 | locus YDR101C, strain arx1, hits give low values 1.01 | locus YDR137W, strain rgp1, hits give low values 0.929 | locus YDR150W, strain NUM1, hits give low values 0.998 | locus YDR159W, strain sac3, hits give low values 0.902 | locus YDR162C, strain NBP2, hits give low values 1.01 | locus YDR195W, strain ref2 0.98 | locus YDR297W, strain sur2, hits give low values 0.976 | locus YDR318W, strain mcm21, hits give low values 1.02 | locus YDR334W, strain swr1, hits give low values 0.985 | locus YDR335W, strain msn5, hits give low values 0.986 | locus YDR388W, hits give low values 1.01 | locus YDR392W, strain spt3, hits give low values 0.832 | locus YDR502C, strain sam2, hits give low values 1.02 | locus YEL003W, strain gim4, hits give low values 0.995 | locus YEL037C, strain rad23, hits give low values 0.976 | locus YEL061C, strain CIN8 (second series), hits give low values 0.957 | locus YEL061C, strain CIN8, hits give low values 0.988 | locus YER015W, strain faa2, hits give low values 0.985 | locus YER016W, strain bim1, hits give low values 0.984 | locus YER110C, hits give low values 1 | locus YER111C, strain swi4, hits give low values 0.938 | locus YER155C, strain BEM2 (second series), hits give low values 0.874 | locus YER155C, strain BEM2, hits give low values 0.979 | locus YER167W, strain BCK2, hits give low values 1.01 | locus YFR010W, strain ubp6, hits give low values 1.02 | locus YGL078C, strain dbp3, hits give low values 0.98 | locus YGL086W, strain mad1, hits give low values 1.01 | locus YGL167C, strain pmr1, hits give low values 0.943 | locus YGL173C, strain kem1, hits give low values 0.958 | locus YGL227W, strain vid30, hits give low values 0.975 | locus YGL240W, strain doc1, hits give low values 0.979 | locus YGL248W, strain PDE1, hits give low values 1 | locus YGL253W, strain hxk2, hits give low values 0.976 | locus YGR078C, strain PAC10, hits give low values 1.01 | locus YGR135W, strain pre9, hits give low values 1.01 | locus YGR229C, strain SMI1, hits give low values 0.999 | locus YGR252W, strain gcn5, hits give low values 1.05 | locus YHR013C, strain ard1, hits give low values 1.01 | locus YHR027C, strain rpn1, hits give low values 0.984 | locus YHR030C, strain SLT2, hits give low values 0.993 and 0.941 | locus YHR079C, strain IRE1 (second series), hits give low values 1 | locus YHR079C, strain IRE1, hits give low values 0.953 | locus YHR094C, strain hxt1, hits give low values 0.989 | locus YHR129C, strain ARP1, hits give low values 0.989 | locus YHR142W, strain chs7, hits give low values 1.02 | locus YHR200W, strain rpn10, hits give low values 1.02 | locus YIL066C, strain RNR3, hits give low values 0.992 | locus YIL073C, strain SPO22, hits give low values 1.06 | locus YIL125W, strain kgd1, hits give low values 0.997 | locus YIR030C, strain dcg1, hits give low values 1 | locus YJL092W, strain hpr5, hits give low values 0.967 | locus YJL095W, strain BCK1 (second series), hits give low values 0.992 | locus YJL095W, strain BCK1, hits give low values 1.01 and 0.953 | locus YJL115W, strain asf1, hits give low values 0.94 | locus YJL134W, strain LCB3, hits give low values 0.991 | locus YJL154C, strain vps35, hits give low values 0.99 | locus YJL164C, strain tpk1, hits give low values 0.999 | locus YJL166W, strain qcr8, hits give low values 0.992 | locus YJL168C, strain set2, hits give low values 1 | locus YJL187C, strain SWE1 (second series), hits give low values 1 | locus YJL187C, strain SWE1, hits give low values 0.971 | locus YJR043C, strain POL32, hits give low values 0.996 | locus YJR066W, strain TOR1, hits give low values 0.884
active: locus YJL129C, strain trk1, hits give low values 0.797
